Measurements as given in the supplement of paper PMC11732987, “Enantioselective OTUD7B fragment discovery through chemoproteomics screening and high-throughput optimisation” (Communications Chemistry, 2025).

Key:
Experiment in all cases: log2 ratio of Biotin-Ahx-Ub-VS probe labelling (fragment/DMSO); higher = less target engagement (more negative = stronger competition), active = hit call of the paper (q ≤ 0.05, log2 ratio ≤ -1)
Conditions in all cases: compound concentration: 200 uM; treatment time: 3 h
USP42 = target: T1, USP42 (UniProt Q9H9J4)
T1 sequence (whole entry): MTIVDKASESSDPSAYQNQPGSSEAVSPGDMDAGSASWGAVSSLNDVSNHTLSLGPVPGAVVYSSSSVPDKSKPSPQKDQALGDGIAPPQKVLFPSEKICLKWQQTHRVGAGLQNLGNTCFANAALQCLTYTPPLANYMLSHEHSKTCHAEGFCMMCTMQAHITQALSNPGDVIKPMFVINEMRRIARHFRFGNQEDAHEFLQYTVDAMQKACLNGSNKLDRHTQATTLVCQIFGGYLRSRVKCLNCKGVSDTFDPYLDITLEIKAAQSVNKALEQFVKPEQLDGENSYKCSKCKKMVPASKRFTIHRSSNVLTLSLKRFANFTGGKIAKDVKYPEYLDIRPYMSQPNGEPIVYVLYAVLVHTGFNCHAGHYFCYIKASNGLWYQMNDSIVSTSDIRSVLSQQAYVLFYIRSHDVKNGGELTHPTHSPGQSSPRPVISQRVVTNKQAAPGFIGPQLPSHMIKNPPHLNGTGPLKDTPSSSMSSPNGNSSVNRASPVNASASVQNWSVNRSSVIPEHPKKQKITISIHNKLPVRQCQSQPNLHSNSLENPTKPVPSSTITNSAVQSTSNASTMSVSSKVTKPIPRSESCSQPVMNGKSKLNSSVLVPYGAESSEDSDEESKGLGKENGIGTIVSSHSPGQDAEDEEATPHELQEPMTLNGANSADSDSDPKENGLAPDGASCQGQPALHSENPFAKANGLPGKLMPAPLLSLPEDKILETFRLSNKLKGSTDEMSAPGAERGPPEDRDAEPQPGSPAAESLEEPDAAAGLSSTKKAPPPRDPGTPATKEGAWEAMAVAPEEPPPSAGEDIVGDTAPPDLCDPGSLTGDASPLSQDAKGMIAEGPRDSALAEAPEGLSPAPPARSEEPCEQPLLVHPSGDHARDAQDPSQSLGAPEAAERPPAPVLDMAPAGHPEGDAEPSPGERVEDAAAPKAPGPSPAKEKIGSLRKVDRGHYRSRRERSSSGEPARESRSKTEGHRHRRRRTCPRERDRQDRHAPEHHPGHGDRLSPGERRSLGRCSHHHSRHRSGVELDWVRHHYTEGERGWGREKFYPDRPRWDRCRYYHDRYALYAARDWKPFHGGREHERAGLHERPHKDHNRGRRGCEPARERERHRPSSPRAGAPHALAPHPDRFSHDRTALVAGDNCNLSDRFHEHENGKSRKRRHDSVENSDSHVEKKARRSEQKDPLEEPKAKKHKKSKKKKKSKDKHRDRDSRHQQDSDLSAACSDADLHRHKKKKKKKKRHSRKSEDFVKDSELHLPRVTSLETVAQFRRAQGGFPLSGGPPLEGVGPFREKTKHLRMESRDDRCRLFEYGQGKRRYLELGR
Procedure, shortened: (§1)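 Labelled DUBs from HEK293T lysate were NeutrAvidin-enriched, digested with LysC and trypsin, and run by diaPASEF LC-MS/MS. Before that, each 495 µg sample in Tris/CHAPS/IGEPAL buffer with protease inhibitors was treated in triplicate with fragment at 200 µM or vehicle for 3 h, then with Biotin-Ahx-Ub-VS at 0.5 µM final for 1 h. Values are average log2 ratios of fragment over vehicle by unpaired t-test, based on global-median-normalised Spectronaut label-free quantities from proteins with ≥2 unique peptides.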

USP46 = USP46 (UniProt P62068)
Chain of USP46 (P62068 whole entry): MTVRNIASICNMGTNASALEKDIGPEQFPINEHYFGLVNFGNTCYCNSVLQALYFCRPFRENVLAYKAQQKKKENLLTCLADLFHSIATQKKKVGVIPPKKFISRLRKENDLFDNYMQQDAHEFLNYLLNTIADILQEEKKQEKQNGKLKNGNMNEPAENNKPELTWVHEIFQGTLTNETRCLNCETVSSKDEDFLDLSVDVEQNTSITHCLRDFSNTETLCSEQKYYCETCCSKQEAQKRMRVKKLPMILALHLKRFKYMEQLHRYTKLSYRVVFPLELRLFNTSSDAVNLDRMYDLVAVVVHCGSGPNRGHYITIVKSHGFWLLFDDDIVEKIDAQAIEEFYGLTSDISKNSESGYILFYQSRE
Procedure, shortened: as §1

USP47 = target: T2, USP47 (UniProt Q96K76)
T2 sequence (whole entry): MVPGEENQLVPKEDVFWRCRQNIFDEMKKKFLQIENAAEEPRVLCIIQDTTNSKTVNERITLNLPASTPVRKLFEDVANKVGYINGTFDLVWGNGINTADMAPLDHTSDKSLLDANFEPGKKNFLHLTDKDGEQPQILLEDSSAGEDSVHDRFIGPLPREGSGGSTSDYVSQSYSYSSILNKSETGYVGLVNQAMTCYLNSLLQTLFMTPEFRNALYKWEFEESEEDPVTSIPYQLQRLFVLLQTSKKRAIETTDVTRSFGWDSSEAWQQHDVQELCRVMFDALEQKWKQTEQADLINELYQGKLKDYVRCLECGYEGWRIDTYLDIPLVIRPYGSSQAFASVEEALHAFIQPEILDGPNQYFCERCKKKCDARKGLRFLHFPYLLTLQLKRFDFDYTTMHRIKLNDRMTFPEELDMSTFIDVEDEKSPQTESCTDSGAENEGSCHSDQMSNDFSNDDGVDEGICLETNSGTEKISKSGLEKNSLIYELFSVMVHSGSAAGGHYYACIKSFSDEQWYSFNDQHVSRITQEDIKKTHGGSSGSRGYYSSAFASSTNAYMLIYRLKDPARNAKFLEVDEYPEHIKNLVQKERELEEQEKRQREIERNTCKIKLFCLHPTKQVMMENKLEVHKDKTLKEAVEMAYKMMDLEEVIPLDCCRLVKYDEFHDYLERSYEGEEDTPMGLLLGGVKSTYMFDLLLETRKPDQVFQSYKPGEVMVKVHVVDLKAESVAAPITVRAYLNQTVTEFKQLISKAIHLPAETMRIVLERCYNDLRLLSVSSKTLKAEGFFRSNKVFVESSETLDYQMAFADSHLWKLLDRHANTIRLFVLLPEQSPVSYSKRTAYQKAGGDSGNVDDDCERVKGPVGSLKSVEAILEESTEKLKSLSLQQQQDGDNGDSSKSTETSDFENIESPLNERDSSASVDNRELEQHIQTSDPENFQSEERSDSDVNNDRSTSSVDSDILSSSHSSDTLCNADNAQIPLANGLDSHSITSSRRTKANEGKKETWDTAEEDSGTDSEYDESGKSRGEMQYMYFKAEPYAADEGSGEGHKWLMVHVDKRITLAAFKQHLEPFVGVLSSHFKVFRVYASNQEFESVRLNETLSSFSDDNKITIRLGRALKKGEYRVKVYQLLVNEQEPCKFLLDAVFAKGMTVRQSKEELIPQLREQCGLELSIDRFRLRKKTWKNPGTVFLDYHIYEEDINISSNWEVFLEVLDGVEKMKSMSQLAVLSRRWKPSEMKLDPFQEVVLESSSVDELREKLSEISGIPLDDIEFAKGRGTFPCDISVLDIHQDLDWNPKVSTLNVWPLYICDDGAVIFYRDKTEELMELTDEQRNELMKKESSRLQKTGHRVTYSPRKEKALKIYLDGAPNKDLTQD
Procedure, shortened: as §1

USP48 = target: T3, USP48 (UniProt Q86UV5)
T3 sequence (whole entry): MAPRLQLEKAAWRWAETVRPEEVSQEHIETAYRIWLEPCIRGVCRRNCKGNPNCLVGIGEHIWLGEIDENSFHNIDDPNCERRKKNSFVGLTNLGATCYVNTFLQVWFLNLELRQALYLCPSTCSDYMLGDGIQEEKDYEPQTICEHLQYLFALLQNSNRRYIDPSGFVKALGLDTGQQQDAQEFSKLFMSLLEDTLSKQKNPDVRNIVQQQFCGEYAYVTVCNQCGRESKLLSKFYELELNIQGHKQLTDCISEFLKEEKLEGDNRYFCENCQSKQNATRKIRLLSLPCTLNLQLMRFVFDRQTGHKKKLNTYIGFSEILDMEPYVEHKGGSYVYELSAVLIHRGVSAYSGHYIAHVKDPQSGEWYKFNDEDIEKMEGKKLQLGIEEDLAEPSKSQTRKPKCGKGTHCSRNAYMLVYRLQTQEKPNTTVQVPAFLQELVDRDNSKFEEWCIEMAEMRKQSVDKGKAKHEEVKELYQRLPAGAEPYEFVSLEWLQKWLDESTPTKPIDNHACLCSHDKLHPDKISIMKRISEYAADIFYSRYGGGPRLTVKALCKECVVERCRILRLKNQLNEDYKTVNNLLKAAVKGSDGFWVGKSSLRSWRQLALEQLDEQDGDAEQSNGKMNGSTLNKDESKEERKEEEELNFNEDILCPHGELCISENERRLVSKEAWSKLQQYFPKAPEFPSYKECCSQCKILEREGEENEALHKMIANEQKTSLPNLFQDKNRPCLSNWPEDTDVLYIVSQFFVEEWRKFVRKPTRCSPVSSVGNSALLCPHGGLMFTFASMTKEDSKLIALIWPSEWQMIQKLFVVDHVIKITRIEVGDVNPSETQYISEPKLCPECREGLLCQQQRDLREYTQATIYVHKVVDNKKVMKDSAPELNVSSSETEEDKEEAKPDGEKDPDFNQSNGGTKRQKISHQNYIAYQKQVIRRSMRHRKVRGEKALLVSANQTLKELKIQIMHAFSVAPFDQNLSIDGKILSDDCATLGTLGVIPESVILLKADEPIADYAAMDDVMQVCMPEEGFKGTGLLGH
Procedure, shortened: as §1

USP5 = target: T4, USP5 (UniProt P45974)
T4 sequence (whole entry): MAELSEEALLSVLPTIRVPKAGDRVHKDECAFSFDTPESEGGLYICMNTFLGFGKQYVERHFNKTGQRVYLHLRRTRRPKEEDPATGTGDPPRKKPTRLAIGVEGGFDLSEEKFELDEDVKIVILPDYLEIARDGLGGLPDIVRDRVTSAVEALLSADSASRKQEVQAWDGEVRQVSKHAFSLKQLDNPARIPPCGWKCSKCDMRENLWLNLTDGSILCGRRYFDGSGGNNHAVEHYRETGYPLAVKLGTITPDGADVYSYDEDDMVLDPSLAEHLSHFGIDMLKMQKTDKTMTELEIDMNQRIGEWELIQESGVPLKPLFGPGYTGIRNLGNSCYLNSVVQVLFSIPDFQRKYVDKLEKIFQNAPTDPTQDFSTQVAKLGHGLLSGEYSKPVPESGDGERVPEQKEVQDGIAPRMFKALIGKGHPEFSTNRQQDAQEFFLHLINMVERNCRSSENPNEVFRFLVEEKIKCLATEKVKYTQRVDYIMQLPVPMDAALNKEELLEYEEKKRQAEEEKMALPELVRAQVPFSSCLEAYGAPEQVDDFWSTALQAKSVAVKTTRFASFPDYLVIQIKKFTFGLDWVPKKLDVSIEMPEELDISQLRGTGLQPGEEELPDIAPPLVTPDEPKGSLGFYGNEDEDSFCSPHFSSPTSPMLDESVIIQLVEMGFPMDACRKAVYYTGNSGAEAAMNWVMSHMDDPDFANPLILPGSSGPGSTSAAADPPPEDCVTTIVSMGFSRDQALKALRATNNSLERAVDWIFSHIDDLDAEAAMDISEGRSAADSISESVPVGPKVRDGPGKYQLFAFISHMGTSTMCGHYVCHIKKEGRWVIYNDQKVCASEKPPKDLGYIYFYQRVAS
Procedure, shortened: as §1

USP54 = USP54 (UniProt Q70EL1)
Procedure, shortened: as §1

USP7 = USP7 (UniProt Q93009)
Chain of USP7 (Q93009 whole entry, looked up): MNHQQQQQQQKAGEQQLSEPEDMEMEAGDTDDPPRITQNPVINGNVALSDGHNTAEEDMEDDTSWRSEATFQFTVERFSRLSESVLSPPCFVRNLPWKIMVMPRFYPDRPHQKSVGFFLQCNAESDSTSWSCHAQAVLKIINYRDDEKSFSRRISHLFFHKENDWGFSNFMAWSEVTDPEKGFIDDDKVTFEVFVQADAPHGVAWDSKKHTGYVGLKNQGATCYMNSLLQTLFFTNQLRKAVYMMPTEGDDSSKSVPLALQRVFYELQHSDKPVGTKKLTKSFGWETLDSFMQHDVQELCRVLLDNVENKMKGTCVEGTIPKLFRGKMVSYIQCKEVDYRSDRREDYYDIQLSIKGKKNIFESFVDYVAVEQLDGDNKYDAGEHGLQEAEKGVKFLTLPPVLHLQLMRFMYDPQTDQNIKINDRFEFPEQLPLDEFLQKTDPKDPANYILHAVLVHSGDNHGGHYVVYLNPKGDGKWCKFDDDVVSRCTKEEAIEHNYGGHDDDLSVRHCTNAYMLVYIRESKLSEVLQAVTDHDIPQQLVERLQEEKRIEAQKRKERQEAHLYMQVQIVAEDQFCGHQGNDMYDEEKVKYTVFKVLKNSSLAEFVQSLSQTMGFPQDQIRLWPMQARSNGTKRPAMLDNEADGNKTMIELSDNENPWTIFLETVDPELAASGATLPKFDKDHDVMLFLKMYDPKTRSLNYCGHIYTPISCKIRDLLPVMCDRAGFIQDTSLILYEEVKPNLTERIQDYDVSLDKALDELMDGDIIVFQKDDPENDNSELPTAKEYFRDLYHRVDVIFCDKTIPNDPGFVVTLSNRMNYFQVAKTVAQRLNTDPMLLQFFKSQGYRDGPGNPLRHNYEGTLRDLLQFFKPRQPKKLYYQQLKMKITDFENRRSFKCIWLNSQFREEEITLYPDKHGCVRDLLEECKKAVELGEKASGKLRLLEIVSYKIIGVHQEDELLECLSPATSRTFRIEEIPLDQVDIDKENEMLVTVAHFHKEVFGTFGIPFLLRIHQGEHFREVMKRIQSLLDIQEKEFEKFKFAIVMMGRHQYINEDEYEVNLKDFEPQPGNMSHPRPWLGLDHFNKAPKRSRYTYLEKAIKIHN
Procedure, shortened: as §1

USP8 = target: T5, USP8 (UniProt P40818)
T5 sequence (whole entry): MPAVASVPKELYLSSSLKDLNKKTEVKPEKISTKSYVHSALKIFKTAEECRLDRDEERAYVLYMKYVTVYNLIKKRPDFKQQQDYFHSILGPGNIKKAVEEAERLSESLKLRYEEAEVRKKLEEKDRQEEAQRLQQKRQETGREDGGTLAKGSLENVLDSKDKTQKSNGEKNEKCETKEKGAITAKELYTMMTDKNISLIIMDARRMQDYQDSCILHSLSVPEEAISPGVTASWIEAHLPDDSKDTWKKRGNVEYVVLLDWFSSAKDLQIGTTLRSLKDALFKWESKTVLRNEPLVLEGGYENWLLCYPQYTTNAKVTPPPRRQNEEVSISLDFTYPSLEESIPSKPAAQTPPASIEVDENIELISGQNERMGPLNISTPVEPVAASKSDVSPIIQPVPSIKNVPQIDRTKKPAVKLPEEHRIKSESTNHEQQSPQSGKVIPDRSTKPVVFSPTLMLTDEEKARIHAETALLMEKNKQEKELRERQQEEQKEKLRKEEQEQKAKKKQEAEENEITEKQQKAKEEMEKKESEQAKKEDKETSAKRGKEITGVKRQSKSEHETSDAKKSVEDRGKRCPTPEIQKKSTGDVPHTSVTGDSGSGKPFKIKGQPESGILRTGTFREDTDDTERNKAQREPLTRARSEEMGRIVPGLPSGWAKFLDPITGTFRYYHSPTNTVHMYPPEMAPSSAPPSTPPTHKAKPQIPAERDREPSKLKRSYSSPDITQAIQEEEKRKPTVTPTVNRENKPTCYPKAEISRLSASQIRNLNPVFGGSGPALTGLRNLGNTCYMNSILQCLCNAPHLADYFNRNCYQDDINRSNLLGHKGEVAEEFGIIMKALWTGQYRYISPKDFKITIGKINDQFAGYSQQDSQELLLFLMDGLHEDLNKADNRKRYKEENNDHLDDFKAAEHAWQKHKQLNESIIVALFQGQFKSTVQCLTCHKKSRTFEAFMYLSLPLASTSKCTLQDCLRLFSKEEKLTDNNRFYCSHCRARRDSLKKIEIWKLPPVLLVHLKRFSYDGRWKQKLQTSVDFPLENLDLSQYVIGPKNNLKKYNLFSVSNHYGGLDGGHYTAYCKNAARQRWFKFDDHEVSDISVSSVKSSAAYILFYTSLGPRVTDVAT
Procedure, shortened: as §1

USP9X = USP9X (UniProt Q93008)
Chain of USP9X (Q93008 whole entry): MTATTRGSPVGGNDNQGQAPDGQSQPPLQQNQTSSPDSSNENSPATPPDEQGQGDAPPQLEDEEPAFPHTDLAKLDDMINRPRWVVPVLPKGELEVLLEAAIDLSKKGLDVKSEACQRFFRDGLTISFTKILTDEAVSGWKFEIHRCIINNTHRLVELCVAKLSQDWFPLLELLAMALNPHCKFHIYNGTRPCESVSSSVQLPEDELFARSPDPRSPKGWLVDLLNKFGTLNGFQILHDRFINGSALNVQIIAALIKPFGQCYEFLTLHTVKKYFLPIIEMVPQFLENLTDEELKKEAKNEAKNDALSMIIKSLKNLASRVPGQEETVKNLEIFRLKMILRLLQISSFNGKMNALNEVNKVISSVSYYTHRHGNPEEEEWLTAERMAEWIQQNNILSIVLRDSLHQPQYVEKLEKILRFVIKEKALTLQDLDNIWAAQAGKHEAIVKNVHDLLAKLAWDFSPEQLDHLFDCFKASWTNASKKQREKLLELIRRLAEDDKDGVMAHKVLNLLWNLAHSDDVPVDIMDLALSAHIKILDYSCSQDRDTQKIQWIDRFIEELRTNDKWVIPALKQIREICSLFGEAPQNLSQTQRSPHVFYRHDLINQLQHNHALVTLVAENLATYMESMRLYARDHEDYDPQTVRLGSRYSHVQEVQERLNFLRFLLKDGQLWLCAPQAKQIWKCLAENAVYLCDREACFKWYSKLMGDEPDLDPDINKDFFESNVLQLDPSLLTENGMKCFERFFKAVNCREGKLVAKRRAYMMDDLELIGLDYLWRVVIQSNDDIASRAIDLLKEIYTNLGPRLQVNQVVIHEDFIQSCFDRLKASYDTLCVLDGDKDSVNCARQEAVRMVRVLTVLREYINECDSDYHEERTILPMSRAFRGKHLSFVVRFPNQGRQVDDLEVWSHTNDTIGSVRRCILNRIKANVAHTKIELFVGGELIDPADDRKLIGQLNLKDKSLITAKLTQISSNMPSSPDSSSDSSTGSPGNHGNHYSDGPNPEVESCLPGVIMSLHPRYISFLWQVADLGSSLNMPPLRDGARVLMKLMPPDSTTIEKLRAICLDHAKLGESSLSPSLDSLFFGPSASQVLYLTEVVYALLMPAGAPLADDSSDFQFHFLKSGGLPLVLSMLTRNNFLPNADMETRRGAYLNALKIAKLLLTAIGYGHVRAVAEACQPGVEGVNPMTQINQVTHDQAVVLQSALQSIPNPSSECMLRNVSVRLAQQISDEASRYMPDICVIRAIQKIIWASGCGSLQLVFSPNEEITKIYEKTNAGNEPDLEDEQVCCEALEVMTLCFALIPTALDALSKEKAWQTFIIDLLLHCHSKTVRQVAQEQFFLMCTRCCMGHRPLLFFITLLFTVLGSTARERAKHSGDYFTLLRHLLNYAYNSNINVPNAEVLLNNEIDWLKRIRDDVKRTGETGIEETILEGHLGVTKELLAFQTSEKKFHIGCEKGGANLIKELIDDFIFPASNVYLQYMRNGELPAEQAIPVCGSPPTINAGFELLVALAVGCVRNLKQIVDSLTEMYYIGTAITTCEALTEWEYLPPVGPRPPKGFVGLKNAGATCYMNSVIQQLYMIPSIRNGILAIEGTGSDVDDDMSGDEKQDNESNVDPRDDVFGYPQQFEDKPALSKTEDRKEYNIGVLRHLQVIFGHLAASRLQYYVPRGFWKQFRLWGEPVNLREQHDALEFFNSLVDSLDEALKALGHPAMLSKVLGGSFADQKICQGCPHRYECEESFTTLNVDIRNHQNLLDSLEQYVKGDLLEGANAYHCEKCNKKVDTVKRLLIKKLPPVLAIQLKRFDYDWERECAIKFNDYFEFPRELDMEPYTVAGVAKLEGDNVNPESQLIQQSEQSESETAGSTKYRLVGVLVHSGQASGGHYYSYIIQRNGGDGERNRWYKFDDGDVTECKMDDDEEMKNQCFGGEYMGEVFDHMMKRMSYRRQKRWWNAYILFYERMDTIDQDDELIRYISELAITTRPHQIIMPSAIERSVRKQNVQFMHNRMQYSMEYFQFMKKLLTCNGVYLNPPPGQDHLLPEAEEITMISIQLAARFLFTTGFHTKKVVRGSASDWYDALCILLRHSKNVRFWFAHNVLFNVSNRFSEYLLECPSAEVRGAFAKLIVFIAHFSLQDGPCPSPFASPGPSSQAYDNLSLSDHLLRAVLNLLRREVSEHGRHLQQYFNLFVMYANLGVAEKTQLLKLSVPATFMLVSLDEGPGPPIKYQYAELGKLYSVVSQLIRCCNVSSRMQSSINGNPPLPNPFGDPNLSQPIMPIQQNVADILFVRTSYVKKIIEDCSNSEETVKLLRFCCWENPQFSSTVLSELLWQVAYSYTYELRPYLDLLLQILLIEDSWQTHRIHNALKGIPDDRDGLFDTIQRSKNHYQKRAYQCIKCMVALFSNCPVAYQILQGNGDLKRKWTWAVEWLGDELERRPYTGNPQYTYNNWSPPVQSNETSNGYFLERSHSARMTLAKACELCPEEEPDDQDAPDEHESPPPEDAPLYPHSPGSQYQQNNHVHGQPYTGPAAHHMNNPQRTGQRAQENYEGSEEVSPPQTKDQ
Procedure, shortened: as §1

UniProt O00487 = target: UniProt O00487
Chain of UniProt O00487 (O00487 whole entry): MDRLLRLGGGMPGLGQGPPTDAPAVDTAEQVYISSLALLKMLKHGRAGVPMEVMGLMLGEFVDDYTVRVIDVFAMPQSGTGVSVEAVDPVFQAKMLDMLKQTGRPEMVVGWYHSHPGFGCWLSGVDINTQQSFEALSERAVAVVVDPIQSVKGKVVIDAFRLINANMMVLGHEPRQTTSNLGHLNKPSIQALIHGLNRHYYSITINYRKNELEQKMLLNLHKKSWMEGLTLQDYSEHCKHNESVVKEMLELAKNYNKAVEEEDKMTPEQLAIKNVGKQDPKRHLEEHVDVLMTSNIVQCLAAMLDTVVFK
Procedure, shortened: as §1

Measured: log2 ratio of Biotin-Ahx-Ub-VS probe labelling

CCCn1nccc1NC(=O)CCl
inactive: USP42 0.302 | USP46 -0.137 | USP47 -0.323 | USP48 -0.124 | USP5 -0.757 | USP54 0.705 | USP7 -0.254 | USP8 -0.318 | USP9X -0.239 | UniProt O00487 -0.102
